# Laboratory results published in PubChem BioAssay AID1159580 (chemical genetic matrix, 2015).
# Among all 5,500 compounds or so, about 2,000 (36%) were called active. About 18% were inconclusive and are not listed. The list shows a part of the results. A number with no mark means an inactive call. Rule as the data show it: active = normalized growth mostly below about 0.91 (no sharp cut-off); inconclusive = no clear call, values can overlap the other calls; inactive = mostly above about 0.92.
# Assay: chemical genetic growth profiling, strain panel (AID 1159580);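 also: tested at 20 µM; growth read once vehicle control cultures reached saturation at 30 °C; 1 = growth at the plate median or of vehicle wells; lower values mean less growth of the strain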
# Conditions: growth OD
smiles,measurement,setting,value
CN1C[C@H](C(=O)N[C@]2(C)O[C@@]3(O)[C@@H]4CCCN4C(=O)[C@H](Cc4ccccc4)N3C2=O)C[C@@H]2c3cccc4[nH]cc(c34)C[C@H]21,normalized growth,"S. cerevisiae deletion strains, locus YKL009W, strain mrt4, active compounds read low",0.97
same,normalized growth,"S. cerevisiae deletion strains, locus YKL068W, active compounds read low",0.989
same,normalized growth,"S. cerevisiae deletion strains, locus YKL085W, strain MDH1 (second series), active compounds read low",0.987
same,normalized growth,"S. cerevisiae deletion strains, locus YKL085W, strain MDH1, active compounds read low",0.987
same,normalized growth,"S. cerevisiae deletion strains, locus YKL160W, strain elf1, active compounds read low",0.928
same,normalized growth,"S. cerevisiae deletion strains, locus YKL190W, strain CNB1, active compounds read low",0.992
same,normalized growth,"S. cerevisiae deletion strains, locus YKR001C, strain vps1, active compounds read low",1
same,normalized growth,"S. cerevisiae deletion strains, locus YKR026C, strain gcn3, active compounds read low",0.996
same,normalized growth,"S. cerevisiae deletion strains, locus YKR091W, strain srl3, active compounds read low",0.983
same,normalized growth,"S. cerevisiae deletion strains, locus YLL001W, strain dnm1, active compounds read low",0.92
same,normalized growth,"S. cerevisiae deletion strains, locus YLL026W, active compounds read low",0.988
same,normalized growth,"S. cerevisiae deletion strains, locus YLL041C, strain sdh2, active compounds read low",0.997
same,normalized growth,"S. cerevisiae deletion strains, locus YLR027C, strain aat2, active compounds read low",0.992
same,normalized growth,"S. cerevisiae deletion strains, locus YLR039C, strain RIC1, active compounds read low",1.06
same,normalized growth,"S. cerevisiae deletion strains, locus YLR058C, strain SHM2, active compounds read low",0.957
same,normalized growth,"S. cerevisiae deletion strains, locus YLR102C, strain apc9, active compounds read low",0.974
same,normalized growth,"S. cerevisiae deletion strains, locus YLR113W, strain HOG1, active compounds read low",1.07
same,normalized growth,"S. cerevisiae deletion strains, locus YLR221C, strain rsa3, active compounds read low",0.997
same,normalized growth,"S. cerevisiae deletion strains, locus YLR258W, strain gsy2, active compounds read low",1.01
same,normalized growth,"S. cerevisiae deletion strains, locus YLR262C, strain YPT6 (second series), active compounds read low",0.973
same,normalized growth,"S. cerevisiae deletion strains, locus YLR262C, strain YPT6, active compounds read low",1.06
same,normalized growth,"S. cerevisiae deletion strains, locus YLR268W, strain sec22, active compounds read low",0.973
same,normalized growth,"S. cerevisiae deletion strains, locus YLR320W, strain mms22, active compounds read low",0.969
same,normalized growth,"S. cerevisiae deletion strains, locus YLR330W, strain CHS5, active compounds read low",0.984
same,normalized growth,"S. cerevisiae deletion strains, locus YLR342W, strain FKS1 (second series), active compounds read low",0.906
same,normalized growth,"S. cerevisiae deletion strains, locus YLR342W, strain FKS1, active compounds read low",1.01
same,normalized growth,"S. cerevisiae deletion strains, locus YLR357W, strain rsc2, active compounds read low",0.957
same,normalized growth,"S. cerevisiae deletion strains, locus YLR370C, strain arc18, active compounds read low",0.987
same,normalized growth,"S. cerevisiae deletion strains, locus YLR371W, strain rom2, active compounds read low",0.974
same,normalized growth,"S. cerevisiae deletion strains, locus YLR384C, strain iki3, active compounds read low",1.01
same,normalized growth,"S. cerevisiae deletion strains, locus YLR418C, strain cdc73, active compounds read low",0.803 (active)
same,normalized growth,"S. cerevisiae deletion strains, locus YML016C, strain PPZ1, active compounds read low",0.979
same,normalized growth,"S. cerevisiae deletion strains, locus YML032C, strain rad52, active compounds read low",0.979
same,normalized growth,"S. cerevisiae deletion strains, locus YML120C, strain ndi1, active compounds read low",0.95
same,normalized growth,"S. cerevisiae deletion strains, locus YML124C, strain tub3, active compounds read low",0.982
same,normalized growth,"S. cerevisiae deletion strains, locus YMR058W, strain fet3, active compounds read low",0.965
same,normalized growth,"S. cerevisiae deletion strains, locus YMR078C, strain ctf18, active compounds read low",0.963
same,normalized growth,"S. cerevisiae deletion strains, locus YMR125W, strain sto1, active compounds read low",0.921
same,normalized growth,"S. cerevisiae deletion strains, locus YMR129W, active compounds read low",0.989
same,normalized growth,"S. cerevisiae deletion strains, locus YMR205C, strain PFK2, active compounds read low",0.946
same,normalized growth,"S. cerevisiae deletion strains, locus YMR223W, strain ubp8, active compounds read low",0.941
same,normalized growth,"S. cerevisiae deletion strains, locus YMR231W, strain pep5, active compounds read low",1.01
same,normalized growth,"S. cerevisiae deletion strains, locus YMR263W, strain SAP30, active compounds read low",0.959
same,normalized growth,"S. cerevisiae deletion strains, locus YMR307W, strain GAS1, active compounds read low",0.821
same,normalized growth,"S. cerevisiae deletion strains, locus YNL067W, strain RPL9B, active compounds read low",0.961
same,normalized growth,"S. cerevisiae deletion strains, locus YNL071W, strain lat1, active compounds read low",0.994
same,normalized growth,"S. cerevisiae deletion strains, locus YNL128W, strain TEP1, active compounds read low",0.96
same,normalized growth,"S. cerevisiae deletion strains, locus YNL153C, strain GIM3, active compounds read low",0.965
same,normalized growth,"S. cerevisiae deletion strains, locus YNL183C, strain NPR1, active compounds read low",0.98
same,normalized growth,"S. cerevisiae deletion strains, locus YNL209W, strain ssb2, active compounds read low",0.981
same,normalized growth,"S. cerevisiae deletion strains, locus YNL233W, strain BNI4, active compounds read low",0.933
same,normalized growth,"S. cerevisiae deletion strains, locus YNL248C, strain rpa49, active compounds read low",0.933
same,normalized growth,"S. cerevisiae deletion strains, locus YNL250W, strain rad50, active compounds read low",0.984
same,normalized growth,"S. cerevisiae deletion strains, locus YNL271C, strain bni1, active compounds read low",0.974
same,normalized growth,"S. cerevisiae deletion strains, locus YNL298W, strain CLA4, active compounds read low",0.985
same,normalized growth,"S. cerevisiae deletion strains, locus YNL307C, strain MCK1, active compounds read low",0.967
same,normalized growth,"S. cerevisiae deletion strains, locus YNL322C, strain KRE1 (second series), active compounds read low",0.989
same,normalized growth,"S. cerevisiae deletion strains, locus YNL322C, strain KRE1, active compounds read low",0.996
same,normalized growth,"S. cerevisiae deletion strains, locus YNR049C, strain mso1, active compounds read low",0.983
same,normalized growth,"S. cerevisiae deletion strains, locus YNR052C, strain pop2, active compounds read low",0.972
same,normalized growth,"S. cerevisiae deletion strains, locus YOL006C, strain TOP1, active compounds read low",0.79
same,normalized growth,"S. cerevisiae deletion strains, locus YOL012C, strain htz1",0.956
same,normalized growth,"S. cerevisiae deletion strains, locus YOL147C, strain pex11, active compounds read low",0.975
same,normalized growth,"S. cerevisiae deletion strains, locus YOR001W, strain rrp6, active compounds read low",1.05
same,normalized growth,"S. cerevisiae deletion strains, locus YOR061W, strain CKA2, active compounds read low",0.986
same,normalized growth,"S. cerevisiae deletion strains, locus YOR069W, strain VPS5, active compounds read low",0.989
same,normalized growth,"S. cerevisiae deletion strains, locus YOR070C, strain gyp1, active compounds read low",1
same,normalized growth,"S. cerevisiae deletion strains, locus YOR080W, strain dia2, active compounds read low",0.996
same,normalized growth,"S. cerevisiae deletion strains, locus YOR083W, strain WHI5, active compounds read low",0.931
same,normalized growth,"S. cerevisiae deletion strains, locus YOR106W, strain vam3, active compounds read low",0.914
same,normalized growth,"S. cerevisiae deletion strains, locus YOR136W, strain idh2, active compounds read low",0.977
same,normalized growth,"S. cerevisiae deletion strains, locus YOR144C, strain elg1, active compounds read low",0.985
same,normalized growth,"S. cerevisiae deletion strains, locus YOR184W, strain ser1, active compounds read low",0.943
same,normalized growth,"S. cerevisiae deletion strains, locus YOR231W, strain MKK1, active compounds read low",1.05
same,normalized growth,"S. cerevisiae deletion strains, locus YOR265W, strain rbl2, active compounds read low",0.994
same,normalized growth,"S. cerevisiae deletion strains, locus YOR270C, strain vph1, active compounds read low",0.909
same,normalized growth,"S. cerevisiae deletion strains, locus YOR290C, strain snf2, active compounds read low",0.962
same,normalized growth,"S. cerevisiae deletion strains, locus YOR316C, strain cot1, active compounds read low",0.971
same,normalized growth,"S. cerevisiae deletion strains, locus YPL051W, strain arl3, active compounds read low",0.992
same,normalized growth,"S. cerevisiae deletion strains, locus YPL055C, strain LGE1, active compounds read low",0.91
same,normalized growth,"S. cerevisiae deletion strains, locus YPL078C, strain atp4, active compounds read low",0.926
same,normalized growth,"S. cerevisiae deletion strains, locus YPL106C, strain sse1, active compounds read low",0.967
same,normalized growth,"S. cerevisiae deletion strains, locus YPL240C, strain hsp82, active compounds read low",0.989
same,normalized growth,"S. cerevisiae deletion strains, locus YPL241C, strain CIN2, active compounds read low",0.993
same,normalized growth,"S. cerevisiae deletion strains, locus YPL256C, strain CLN2, active compounds read low",1.03
same,normalized growth,"S. cerevisiae deletion strains, locus YPR119W, strain clb2, active compounds read low",0.967
same,normalized growth,"S. cerevisiae deletion strains, locus YPR141C, strain kar3, active compounds read low",0.968
same,normalized growth,"S. cerevisiae deletion strains, locus YPR163C, strain tif3, active compounds read low",0.989
same,normalized growth,"S. cerevisiae deletion strains, locus YPR167C, strain met16, active compounds read low",0.969
same,normalized growth,"S. cerevisiae deletion strains, strain wtn01, active compounds read low",0.965
same,normalized growth,"S. cerevisiae strains, strain wild type, active compounds read low",0.986
